Several values for one entry are separate records, joined by “and”; a condition that tells them apart may be missing. Equal entries are not always repeated. Records with an inconclusive call do not appear. More than one record can exist for a structure, and the calls need not agree. Activity calls are given as the source filed them. The calls were made as follows, unless noted: active = hit-call score of the fitted dose curve at least 0.9, where 1 is the maximum; inconclusive = response in the unintended direction; inactive = score below 0.9.
How the values were obtained:
[1] = target: human CYP2A6, CYP2A6 (gene 1548) (UniProt P11509); test: NVS_ADME_hCYP2A6: NovaScreen (NVS) CYP450-related Enzyme Activity (ADME) Assay for human CYP2A6 (AID 2283099)
In short: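 Loss of fluorescence signal relative to acetonitrile vehicle reported CYP2A6 inhibition in a cell-free system using insect-cell-derived enzyme. Readings were taken at 0.5 h; top concentration in follow-up dose series was 20 uM.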

[2] = target: human CYP1A1, CYP1A1 (gene 1543) (UniProt P04798); test: NVS_ADME_hCYP1A1: NovaScreen (NVS) CYP450-related Enzyme Activity (ADME) Assay for human CYP1A1 (AID 2283100)
In short: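 Inhibition of recombinant CYP1A1 turnover was assessed fluorometrically in a biochemical format 1 h after compound exposure. Testing began at 10 uM in duplicate and progressed to concentration series reaching 20 uM, with on-plate positive and negative controls.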

[3] = target: human CYP2B6, CYP2B6 (gene 1555) (UniProt P20813); test: NVS_ADME_hCYP2B6: NovaScreen (NVS) CYP450-related Enzyme Activity (ADME) Assay for human CYP2B6 (AID 2283101)
In short: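 Compounds were first screened in duplicate at 10 uM against recombinant enzyme, with the fluorescent product measured after 1 hour. Active compounds were retested over a concentration series. Loss of fluorescence versus acetonitrile control was scored as reduced enzyme activity.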

[4] = target: human CYP1A2, CYP1A2 (gene 1544) (UniProt P05177); test: NVS_ADME_hCYP1A2: NovaScreen (NVS) CYP450-related Enzyme Activity (ADME) Assay for human CYP1A2 (AID 2283102);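 as to AC50: potency for inhibition since loss of fluorescence marks reduced CYP1A2 activity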
In short: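 Inhibition scored as decrease in fluorescent product versus acetonitrile negative control. Enzyme: insect-cell recombinant human CYP1A2, substrate-specific, cell-free. Reading at 0.5 h; 10 uM duplicate initial screen with positive and negative controls on every plate.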

[5] = target: human CYP2C9, CYP2C9 (gene 1559) (UniProt P11712); test: NVS_ADME_hCYP2C9: NovaScreen (NVS) CYP450-related Enzyme Activity (ADME) Assay for human CYP2C9 (AID 2283108)
In short: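 Fluorescence readout of CYP2C9 activity (SF9-expressed human enzyme) at 0.75 h. The primary screen used 10 uM in duplicate, with concentration-response follow-up for actives; acetonitrile was the negative control.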

[6] = target: Cytochrome P450 2C19 (Homo sapiens) (UniProt P33261); test: NVS_ADME_hCYP2C19: NovaScreen (NVS) CYP450-related Enzyme Activity (ADME) Assay for human CYP2C19 (AID 2283113);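 also: potency for inhibition seen as loss of fluorescent signal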
In short: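 Biochemical CYP2C19 inhibition screen: insect-cell recombinant protein plus fluorescent substrate, 1 h, fluorescence intensity. Acetonitrile defined baseline activity. Single 10 uM concentration in duplicate, with concentration-response follow-up for actives.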

[7] = target: human CYP19A1, CYP19A1 (gene 1588) (UniProt P11511); test: NVS_ADME_hCYP19A1: NovaScreen (NVS) CYP450-related Enzyme Activity (ADME) Assay for human CYP19A1 (AID 2283098);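 also: potency for inhibitors seen as loss of fluorescent enzyme signal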
In short: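 Biochem, cell-free; recombinant enzyme + specific substrate; fluorescence intensity at 0.5 h post-dose; 10 uM duplicate primary, conc. series for actives; acetonitrile = negative control/baseline; positive and negative controls on every plate.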

[8] = BSK_SAg_Proliferation: Cell Proliferation Assessment in the BioMAP Diversity Plus: SAg Assay (AID 2283095; active = hit-call score of the fitted dose curve at least 0.9, where 1 is the maximum; inactive = score below 0.9); settings: primary human HUVEC with PBMC
In short: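 Human umbilical vein endothelial cells co-cultured with PBMC; sulforhodamine B total-protein staining (0.1% SRB after 10% TCA fixation, absorbance 560 nm) at 96 h in sub-confluent culture. Fitted bidirectionally against DMSO.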

[9] = BSK_SAg_SRB: Viability Assessment in the BioMAP Diversity Plus: SAg Assay (AID 2283096; active = hit-call score of the fitted dose curve at least 0.9, where 1 is the maximum; inactive = score below 0.9;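 also: cells read one day after compound addition; hits may be either gain or loss of signal compared with DMSO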); settings: primary human HUVEC with PBMC
In short: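 Total protein by sulforhodamine B staining, 24 h after dosing, in HUVEC–PBMC co-culture; DMSO-referenced bidirectional fitting.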

[10] = target: human CYP2D6, CYP2D6 (gene 1565) (UniProt P10635); test: NVS_ADME_hCYP2D6: NovaScreen (NVS) CYP450-related Enzyme Activity (ADME) Assay for human CYP2D6 (AID 2283107)
In short: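 Biochemical fluorescence assay, insect-cell-derived enzyme. Read at 1 h; inhibition taken from loss of signal against acetonitrile. Screened at 10 uM in duplicate, with concentration series for actives.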

[11] = target: Cytochrome P450 2C18 (Homo sapiens) (UniProt P33260); test: NVS_ADME_hCYP2C18: NovaScreen (NVS) CYP450-related Enzyme Activity (ADME) Assay for human CYP2C18 (AID 2283103; active = hit-call score of the fitted dose curve at least 0.9, where 1 is the maximum; inactive = score below 0.9)
In short: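 Cell-free recombinant human CYP2C18 with fluorogenic substrate; fluorescence intensity read 0.5 h after dosing. Single-point screen at 10 uM in duplicate, then concentration-response up to 20 uM; loss of signal fitted against acetonitrile baseline.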

[12] = target: human CYP2J2, CYP2J2 (gene 1573) (UniProt P51589); test: NVS_ADME_hCYP2J2: NovaScreen (NVS) CYP450-related Enzyme Activity (ADME) Assay for human CYP2J2 (AID 2283106)
In short: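 Cell-free assay of recombinant CYP2J2 with a fluorogenic substrate, read 1 h after dosing; loss of signal versus acetonitrile. Primary screen at 10 uM in duplicate, then concentration-response up to 20 uM for chemicals passing threshold (e.g., 30% inhibition).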

[13] = target: rat CYP2C11, Cyp2c11 (gene 29277) (UniProt P08683); test: NVS_ADME_rCYP2C11: NovaScreen (NVS) CYP450-related Enzyme Activity (ADME) Assay for rat CYP2C11 (AID 2283118)
In short: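 Cell-free recombinant rat enzyme with fluorescent substrate; readout 0.33 h after dosing, loss of signal versus acetonitrile control. Initial duplicate single-point at 10 uM; actives rerun in concentration series.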

rat CYP2C6, gene 293989 = test: NVS_ADME_rCYP2C6: NovaScreen (NVS) CYP450-related Enzyme Activity (ADME) Assay for rat CYP2C6 (AID 2283120)
In short: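 Cell-free recombinant rat CYP2C6 with fluorogenic substrate, read by fluorescence 1 h after dosing; acetonitrile as negative control. Primary screen at 10 uM in duplicate, actives then in concentration-response up to 20 uM.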

[14] = target: Cytochrome P450 3A4 (Homo sapiens) (UniProt P08684); test: NVS_ADME_hCYP3A4: NovaScreen (NVS) CYP450-related Enzyme Activity (ADME) Assay for human CYP3A4 (AID 2283110)
In short: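 Compounds were first screened in duplicate at 10 uM against recombinant CYP3A4 produced in insect cells, then actives were run in concentration series. Enzyme activity was measured by fluorescence after 0.33 hour, with acetonitrile as baseline.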

rat CYP2B1, gene 24300 = test: NVS_ADME_rCYP2B1: NovaScreen (NVS) CYP450-related Enzyme Activity (ADME) Assay for rat CYP2B1 (AID 2283117)
In short: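 Recombinant rat CYP2B1 with fluorogenic substrate, read at 0.75 h. Primary screen in duplicate at 10 uM; compounds meeting threshold (e.g., 30% inhibition) re-run in concentration-response up to 20 uM. Fitted against acetonitrile control.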

Measured: AC50

Chain of human CYP1A2, CYP1A2 (gene 1544) (P05177 whole entry, looked up): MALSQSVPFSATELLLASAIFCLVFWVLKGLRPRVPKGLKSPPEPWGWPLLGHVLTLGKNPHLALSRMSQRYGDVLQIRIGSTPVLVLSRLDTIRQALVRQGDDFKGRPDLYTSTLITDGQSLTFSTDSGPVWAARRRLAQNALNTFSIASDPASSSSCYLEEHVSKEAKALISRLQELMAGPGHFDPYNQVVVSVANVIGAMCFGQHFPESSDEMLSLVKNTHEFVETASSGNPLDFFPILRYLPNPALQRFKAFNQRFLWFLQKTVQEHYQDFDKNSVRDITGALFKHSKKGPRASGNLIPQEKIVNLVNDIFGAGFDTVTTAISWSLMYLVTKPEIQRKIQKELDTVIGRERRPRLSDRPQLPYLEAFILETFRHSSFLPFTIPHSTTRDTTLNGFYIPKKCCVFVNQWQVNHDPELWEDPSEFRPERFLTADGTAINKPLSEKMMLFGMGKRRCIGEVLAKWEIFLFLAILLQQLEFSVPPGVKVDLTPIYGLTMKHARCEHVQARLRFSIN
Chain of human CYP2A6, CYP2A6 (gene 1548) (P11509 whole entry, looked up): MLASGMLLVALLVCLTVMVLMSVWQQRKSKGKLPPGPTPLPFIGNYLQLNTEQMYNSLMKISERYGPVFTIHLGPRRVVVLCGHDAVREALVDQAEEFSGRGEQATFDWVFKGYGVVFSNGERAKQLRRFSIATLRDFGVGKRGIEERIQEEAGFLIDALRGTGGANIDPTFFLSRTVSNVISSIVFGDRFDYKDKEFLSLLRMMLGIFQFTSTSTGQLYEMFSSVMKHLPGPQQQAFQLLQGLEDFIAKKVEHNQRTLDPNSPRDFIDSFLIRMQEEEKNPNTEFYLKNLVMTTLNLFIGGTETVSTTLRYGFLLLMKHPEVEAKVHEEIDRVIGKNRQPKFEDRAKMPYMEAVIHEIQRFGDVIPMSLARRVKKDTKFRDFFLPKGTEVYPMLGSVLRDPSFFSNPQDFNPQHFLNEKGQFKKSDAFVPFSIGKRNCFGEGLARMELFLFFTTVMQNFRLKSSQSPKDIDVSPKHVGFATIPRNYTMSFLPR
Chain of Cytochrome P450 3A4 (Homo sapiens) (P08684 whole entry, looked up): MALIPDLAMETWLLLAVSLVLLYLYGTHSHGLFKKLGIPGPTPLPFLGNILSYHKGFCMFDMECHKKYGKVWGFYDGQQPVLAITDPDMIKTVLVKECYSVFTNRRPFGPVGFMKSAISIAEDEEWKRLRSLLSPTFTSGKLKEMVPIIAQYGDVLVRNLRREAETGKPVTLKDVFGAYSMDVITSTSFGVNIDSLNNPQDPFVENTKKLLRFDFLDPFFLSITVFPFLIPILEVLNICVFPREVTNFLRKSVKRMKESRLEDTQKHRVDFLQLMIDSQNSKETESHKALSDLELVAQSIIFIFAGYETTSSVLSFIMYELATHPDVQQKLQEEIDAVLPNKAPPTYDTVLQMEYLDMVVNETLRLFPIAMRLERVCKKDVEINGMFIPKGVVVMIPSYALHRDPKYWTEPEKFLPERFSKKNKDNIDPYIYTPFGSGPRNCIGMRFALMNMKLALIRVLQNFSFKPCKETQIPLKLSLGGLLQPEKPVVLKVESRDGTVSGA
Chain of human CYP2C9, CYP2C9 (gene 1559) (P11712 whole entry, looked up): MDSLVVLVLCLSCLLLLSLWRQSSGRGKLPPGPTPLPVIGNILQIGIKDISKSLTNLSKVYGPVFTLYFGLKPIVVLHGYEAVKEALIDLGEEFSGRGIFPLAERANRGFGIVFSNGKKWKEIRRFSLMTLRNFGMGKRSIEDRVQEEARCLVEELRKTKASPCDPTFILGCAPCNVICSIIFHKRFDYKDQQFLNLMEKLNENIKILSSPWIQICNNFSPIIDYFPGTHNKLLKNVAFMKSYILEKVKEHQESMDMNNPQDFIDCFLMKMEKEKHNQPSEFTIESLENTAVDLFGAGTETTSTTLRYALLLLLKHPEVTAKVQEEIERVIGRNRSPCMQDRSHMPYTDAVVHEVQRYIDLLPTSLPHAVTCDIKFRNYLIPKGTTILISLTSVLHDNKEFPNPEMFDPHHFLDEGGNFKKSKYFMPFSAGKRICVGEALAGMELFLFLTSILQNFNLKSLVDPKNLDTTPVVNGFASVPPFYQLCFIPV
Chain of human CYP2B6, CYP2B6 (gene 1555) (P20813 whole entry, looked up): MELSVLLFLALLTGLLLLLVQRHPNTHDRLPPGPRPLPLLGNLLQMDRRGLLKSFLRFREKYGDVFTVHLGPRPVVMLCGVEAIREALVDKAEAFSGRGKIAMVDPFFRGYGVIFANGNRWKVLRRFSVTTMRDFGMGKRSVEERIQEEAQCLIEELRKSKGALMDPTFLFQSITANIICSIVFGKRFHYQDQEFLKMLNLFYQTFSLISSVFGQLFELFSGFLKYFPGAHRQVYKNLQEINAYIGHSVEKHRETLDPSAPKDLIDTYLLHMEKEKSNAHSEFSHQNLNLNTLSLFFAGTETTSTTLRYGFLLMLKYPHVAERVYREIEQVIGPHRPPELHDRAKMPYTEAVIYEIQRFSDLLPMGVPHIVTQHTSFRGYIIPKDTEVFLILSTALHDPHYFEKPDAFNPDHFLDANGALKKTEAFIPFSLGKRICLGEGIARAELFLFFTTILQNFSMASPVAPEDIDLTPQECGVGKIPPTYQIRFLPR
Chain of rat CYP2C11, Cyp2c11 (gene 29277) (P08683 whole entry, looked up): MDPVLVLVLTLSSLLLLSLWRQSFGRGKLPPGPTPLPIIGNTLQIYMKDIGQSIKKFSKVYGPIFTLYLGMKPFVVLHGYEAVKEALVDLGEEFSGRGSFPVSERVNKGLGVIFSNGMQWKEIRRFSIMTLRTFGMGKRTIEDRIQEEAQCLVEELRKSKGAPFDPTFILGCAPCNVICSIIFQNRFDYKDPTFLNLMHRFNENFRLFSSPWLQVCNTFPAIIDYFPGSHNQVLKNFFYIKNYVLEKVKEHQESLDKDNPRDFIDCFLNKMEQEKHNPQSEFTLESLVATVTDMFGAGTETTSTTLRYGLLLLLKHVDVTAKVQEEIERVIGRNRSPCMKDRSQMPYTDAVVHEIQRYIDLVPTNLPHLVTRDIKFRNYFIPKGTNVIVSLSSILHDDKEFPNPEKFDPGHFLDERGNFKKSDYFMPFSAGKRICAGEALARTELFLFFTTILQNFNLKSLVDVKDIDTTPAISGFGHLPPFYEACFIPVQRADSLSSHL
Chain of Cytochrome P450 2C18 (Homo sapiens) (P33260 whole entry, looked up): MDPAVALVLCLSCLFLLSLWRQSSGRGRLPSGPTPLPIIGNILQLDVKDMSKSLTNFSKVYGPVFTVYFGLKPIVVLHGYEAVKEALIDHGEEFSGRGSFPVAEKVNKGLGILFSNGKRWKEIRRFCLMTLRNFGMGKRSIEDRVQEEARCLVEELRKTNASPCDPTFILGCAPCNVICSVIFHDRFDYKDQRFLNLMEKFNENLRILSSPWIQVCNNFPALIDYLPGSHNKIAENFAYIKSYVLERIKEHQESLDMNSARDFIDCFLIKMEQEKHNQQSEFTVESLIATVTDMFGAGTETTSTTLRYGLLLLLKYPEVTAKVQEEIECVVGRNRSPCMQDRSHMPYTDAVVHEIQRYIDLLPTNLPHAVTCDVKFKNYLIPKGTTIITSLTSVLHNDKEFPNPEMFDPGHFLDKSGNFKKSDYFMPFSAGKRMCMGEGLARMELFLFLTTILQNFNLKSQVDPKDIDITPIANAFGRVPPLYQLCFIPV
Chain of human CYP2D6, CYP2D6 (gene 1565) (P10635 whole entry, looked up): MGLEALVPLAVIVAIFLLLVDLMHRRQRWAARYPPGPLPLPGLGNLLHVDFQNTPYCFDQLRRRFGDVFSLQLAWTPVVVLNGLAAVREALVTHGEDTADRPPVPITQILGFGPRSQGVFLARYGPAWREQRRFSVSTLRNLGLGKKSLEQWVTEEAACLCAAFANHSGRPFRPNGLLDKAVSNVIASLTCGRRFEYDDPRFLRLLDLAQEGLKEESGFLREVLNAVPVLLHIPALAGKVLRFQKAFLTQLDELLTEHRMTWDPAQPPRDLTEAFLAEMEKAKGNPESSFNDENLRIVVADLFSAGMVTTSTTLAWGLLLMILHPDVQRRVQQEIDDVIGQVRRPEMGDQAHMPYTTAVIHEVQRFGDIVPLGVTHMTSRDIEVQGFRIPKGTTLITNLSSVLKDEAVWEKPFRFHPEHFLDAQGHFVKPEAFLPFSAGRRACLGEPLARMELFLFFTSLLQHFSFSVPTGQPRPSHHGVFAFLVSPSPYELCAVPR
Chain of human CYP1A1, CYP1A1 (gene 1543) (P04798 whole entry, looked up): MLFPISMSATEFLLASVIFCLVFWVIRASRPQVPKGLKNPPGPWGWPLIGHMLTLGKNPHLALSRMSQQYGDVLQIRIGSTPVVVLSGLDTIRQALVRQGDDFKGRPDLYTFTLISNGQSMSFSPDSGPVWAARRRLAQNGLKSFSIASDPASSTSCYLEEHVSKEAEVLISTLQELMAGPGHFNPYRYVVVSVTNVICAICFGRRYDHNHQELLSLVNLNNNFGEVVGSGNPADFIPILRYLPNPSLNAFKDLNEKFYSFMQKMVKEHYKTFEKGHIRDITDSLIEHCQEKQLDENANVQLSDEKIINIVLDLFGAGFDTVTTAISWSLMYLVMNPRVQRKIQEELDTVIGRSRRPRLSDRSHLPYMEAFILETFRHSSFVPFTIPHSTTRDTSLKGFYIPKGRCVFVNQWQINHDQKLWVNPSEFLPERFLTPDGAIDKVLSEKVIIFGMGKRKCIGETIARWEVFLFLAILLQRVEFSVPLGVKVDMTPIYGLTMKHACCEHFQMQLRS
Chain of human CYP19A1, CYP19A1 (gene 1588) (P11511 whole entry, looked up): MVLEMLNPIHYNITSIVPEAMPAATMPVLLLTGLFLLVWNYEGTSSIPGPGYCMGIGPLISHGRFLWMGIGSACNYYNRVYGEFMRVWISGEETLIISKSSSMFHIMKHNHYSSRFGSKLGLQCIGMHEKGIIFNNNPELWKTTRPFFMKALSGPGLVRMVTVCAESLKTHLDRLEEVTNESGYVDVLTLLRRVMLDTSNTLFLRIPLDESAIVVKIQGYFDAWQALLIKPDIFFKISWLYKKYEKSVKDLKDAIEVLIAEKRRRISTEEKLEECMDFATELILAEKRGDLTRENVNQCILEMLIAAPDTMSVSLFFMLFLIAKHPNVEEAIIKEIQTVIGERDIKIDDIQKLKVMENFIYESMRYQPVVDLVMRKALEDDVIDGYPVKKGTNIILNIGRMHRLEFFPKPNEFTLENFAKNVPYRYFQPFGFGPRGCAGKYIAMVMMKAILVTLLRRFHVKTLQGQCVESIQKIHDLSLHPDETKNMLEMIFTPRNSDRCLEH

COc1cc(-c2ccc(N)c(OC)c2)ccc1N
active: [2] 3.13 µM and 3.48 µM | [3] 6.76 µM and 3.92 µM | [4] 1.27 µM | [5] 7.03 µM | [6] 3.49 µM and 2.33 µM
inactive: [1] | [4]

O=C(O)C(F)(F)C(F)(F)C(F)(F)C(F)(F)C(F)(F)C(F)(F)C(F)(F)C(F)(F)C(F)(F)C(F)(F)F
active: [5] 1.58 µM | [6] 16.2 µM

[O-][Cl+2]([O-])O
active: [7] 5.58 µM

O=[N+]([O-])c1ccc(O)c([N+](=O)[O-])c1
inactive: [8] | [9] | [1]

Nc1cccc2ccccc12
active: [10] 3.45 µM
inactive: [8] | [9]

COP(=S)(OC)Oc1ccc(Sc2ccc(OP(=S)(OC)OC)cc2)cc1
active: [8] 28.8 µM | [4] 7.61 µM | [11] 5.83 µM | [12] 3.3 µM | [5] 505 nM and 5.52 µM | [6] 4.32 µM and 1.06 µM | [13] 8.46 µM | rat CYP2C6, gene 293989 2.96 µM
inactive: [9]

Nc1ccc(-c2ccc(N)c(Cl)c2)cc1Cl
active: [9] 8.93 µM | [5] 1.24 µM | [6] 2.34 µM
inactive: [8]

O=S(=O)(c1ccc(Cl)cc1)c1ccc(Cl)cc1
inactive: [8] | [9]
active: [3] 2.89 µM | [6] 1.39 µM and 821 nM

CC(C)(C)c1cc(O)ccc1O
inactive: [1] | [14]
active: [8] 1.94 µM | [9] 15.3 µM | [10] 7.54 µM | [5] 5.93 µM | [6] 5.9 µM

O=C1C2(Cl)C3(Cl)C4(Cl)C(Cl)(Cl)C5(Cl)C3(Cl)C1(Cl)C5(Cl)C24Cl (stereo unspecified)
inactive: [14] | rat CYP2B1, gene 24300
active: [8] 4.64 µM | [9] 6.17 µM | [3] 2.02 µM and 4.09 µM and 1.02 µM | [11] 0.519 µM | [5] 82.1 nM and 2.8 µM and 487 nM | [6] 458 nM and 1.44 µM and 374 nM | rat CYP2B1, gene 24300 1.61 µM and 5.98 µM | [13] 193 nM and 1.16 µM and 250 nM | rat CYP2C6, gene 293989 7.93 µM and 5.36 µM

From PubChem BioAssay (EPA / NIEHS)
